The campaign covered roughly 2,200 compounds. About 1,200 (55%) were called active. No cut-off is given here; in the data, nearly all actives have IC50 up to about 92 µM. The set was probably picked from earlier hits. This is one part of the list.
Assay: counter assay for TAg ATPase ADP read-out – biochemical, ADP-Hunter, fluorescence, counter-screen (AID 2501);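 note: purified T antigen ATPase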;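 for inhibition: 0% = enzyme with vehicle and 100% = reference inhibitor wells; higher means more inhibition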
Settings: series mostly up to 100 µM; inhibition: at the top concentration

Row | SMILES | inhibition | IC50
1 | CCCCn1c(=O)c2ccccc2n2c(=S)[nH]nc12 | – | 11.3 µM (active)
2 | COc1ccc(NC2CCCN(Cc3cccc4cnccc34)C2)cc1OC (stereo unspecified) | – | 8.39 µM (active)
3 | Cc1ccc(NC(=S)NCC2CCN(C(C)c3ccccc3)C2)cc1C (stereo unspecified) | 20.5% [at 50 µM] (inactive) | –
4 | CN(C)c1ccc(NC(=O)CSc2nnc(-c3ccco3)c(-c3ccco3)n2)cc1 | – | 6.24 µM (active)
5 | C=C1C(=O)O[C@@H]2[C@H]3O[C@]3(C)CC/C=C(\C)CC[C@@H]12 | -11.7% (inactive) | –
6 | CCn1c(/C=C/c2ccc(O)c(O)c2)nc2ccccc2c1=O | – | 64.8 µM (active)
7 | c1nc2sc3c(c2c2nnnn12)CCC3 | 19.6% (inactive) | –
8 | O=c1[nH]sc2ccccc12 | 14.1% (inactive) | –
9 | CN(C)c1ccc(NC(=S)NCC2CCCO2)cc1 (stereo unspecified) | – | 7.16 µM (active)
10 | Oc1cc(O)c2c(c1)OC(c1ccc(O)c(O)c1)C(O)C2 (stereo unspecified) | – | 3.95 µM (active)
11 | CC(C)C(=O)c1ccc(O)c(O)c1 | – | 1.71 µM (active)
12 | O=C(O)CCCn1cc(NC(=O)COc2ccccc2[N+](=O)[O-])cn1 | -8.38% (inactive) | –
13 | O=C(O)CSc1cc(NS(=O)(=O)c2ccc(Cl)cc2)c2ccccc2c1O | -205% (inactive) | –
14 | O=C(NC(=S)Nc1ccc(O)cc1)c1cncc(Br)c1 | – | 3.94 µM (active)
15 | COc1cc(/C=N/NC(=O)C2=NNC(=O)C2C)ccc1O (stereo unspecified) | – | 6.5 µM (active)
16 | O=C(COc1ccc2ccccc2c1)Nc1ccc(Cc2ccncc2)cc1 | -35.1% (inactive) | –
17 | Cc1oc(-c2cccs2)nc1CN1CCN(C(C)C)C(CCO)C1 (stereo unspecified) | -11.3% (inactive) | –
18 | CCOc1cc(/C=C2\C(=N)N3N=CSC3=NC2=O)ccc1OS(=O)(=O)c1ccccc1 | 1.1% (inactive) | –
19 | O=C(COC(=O)C1CC1)c1c[nH]c2ccccc12 | -3.45% (inactive) | –
20 | CC1=C(C)CS(=O)N(S(=O)(=O)c2ccccc2)C1 (stereo unspecified) | 0.26% (inactive) | –
21 | Cc1ccc(-n2sc3ccccc3c2=O)cc1S(=O)(=O)N1CCCCC1 | – | 24.1 µM (active)
22 | CN(C)/C=C(\C#N)C(=O)Nc1ccc(O)cc1F | – | 10.3 µM (active)
23 | COc1ccc(C(=O)CCNc2ccc(C)c(Cl)c2)cc1 | 4.87% (inactive) | –
24 | CCNc1ccc(N=Nc2c(C)n(C)n(-c3ccccc3)c2=O)cc1 | – | 3.42 µM (active)
25 | O=C(NC(=S)Nc1ccc(O)cc1)c1ccccc1Cl | – | 2.31 µM (active)
26 | COCc1ccc(C(=O)N2CCCC(CCC(=O)NCc3ccccc3F)C2)o1 (stereo unspecified) | -19.5% (inactive) | –

Row | SMILES | inhibition | IC50
27 | O=C(CN1CCN(S(=O)(=O)c2ccc(F)cc2)CC1)c1ccc(O)c(O)c1 | – | 7.5 µM (active)
28 | O=C1c2c(O)cc(O)cc2O[C@H](c2ccc(O)c(O)c2)[C@H]1O | – | 5.9 µM (active)
29 | CCOc1cc(/C=C2\SC(=NC)N(C)C2=O)cc(Cl)c1OC(C)=O | 6.15% (inactive) | –
30 | O=C(O)c1cc(S(=O)(=O)O)cc(Nc2c3ccccc3nc3ccccc23)c1O | – | 14.7 µM (active)
31 | Cc1ccc(C2=NOC(=O)/C2=C\c2ccccc2)cc1 | 10.9% (inactive) | –
32 | Cc1c(-c2ccccc2)oc2c(C(=O)OCC(=O)Nc3ccc(C(N)=O)cc3)cccc2c1=O | -31.3% (inactive) | –
33 | CN1CCc2cccc3c2[C@@H]1Cc1ccc(O)c(O)c1-3 | -223% (inactive) | –
34 | COc1cc(/C=N/NS(=O)(=O)c2ccc(C)c([N+](=O)[O-])c2)ccc1O | – | 8.36 µM (active)
35 | Cc1cccc(NC(=S)N2CCCN(c3ncccc3[N+](=O)[O-])CC2)c1 | -0.13% (inactive) | –
36 | c1ccc(-c2ccc3c(c2)NCCN3)cc1 | – | 7.7 µM (active)
37 | CN(C)c1ccc(NS(=O)(=O)c2cc3c4c(c2)CC(=O)N4CCC3)cc1 | – | 1.83 µM (active)
38 | CN(C)c1ccc(NC(=O)c2ccc(N3CCOCC3)nc2)cc1 | – | 3.34 µM (active)
39 | Fc1cccc(Cl)c1Cn1nnc(-c2ccc(N3CCOCC3)cc2)n1 | -16.8% (inactive) | –
40 | COc1ccc(CC(=O)N/N=C(\C)CC(=O)Nc2ccc(N(C)C)cc2)cc1OC | – | 3.9 µM (active)
41 | O=C1ON=C(c2ccccc2)/C1=C/c1ccc(OS(=O)(=O)c2ccccc2)cc1 | 21.3% (inactive) | –
42 | Cc1ccccc1OCC(=O)NCC(=O)OCC(=O)c1ccc([N+](=O)[O-])cc1 | 5.49% (inactive) | –
43 | O=c1cc(CN2CCN(Cc3ccccc3)CC2)c2ccc(O)c(O)c2o1 | – | 10.9 µM (active)
44 | CCCN1CCN(C(=O)c2cc(COc3ccc4ncccc4c3)on2)CC1 | -34.6% (inactive) | –
45 | Cc1cccc(NC(=O)c2cc(Cl)nc3ccccc23)c1 | -15.5% (inactive) | –
46 | CCn1c2ccccc2c2nnc(SCC(=O)N(C)C3CCS(=O)(=O)C3)nc21 (stereo unspecified) | 0.82% (inactive) | –
47 | N#Cc1c(Nc2ccccc2Cl)s[nH]c1=O | 27.8% (inactive) | –
48 | CCn1c(=O)n(CC)c2cc(N)ccc21 | – | 4.09 µM (active)
49 | COc1ccc2nc3ccccc3nc2c1N | – | 19.9 µM (active)
50 | O=[N+]([O-])c1c(NCCO)cc(Sc2nc3ccccc3s2)c2nonc12 | -15.8% (inactive) | –
51 | CCc1cc(N2CCOCC2)cc2c1[nH]c1ccccc12 | – | 6.15 µM (active)
52 | Cc1cc(O)c(C=O)c2c1C(=O)Oc1c(CO)c(O)c3c(c1O2)C(O)OC3=O (stereo unspecified) | -13.8% (inactive) | –

Row | SMILES | inhibition | IC50
53 | Cc1cc(-c2nnc(SCc3ccccn3)o2)no1 | -8.85% (inactive) | –
54 | CCOc1ccc(N2C(=O)CC(N3CCOCC3)C2=O)cc1 (stereo unspecified) | -1.89% (inactive) | –
55 | CCOc1ccc(NCc2cccn2-c2nnc(N3CCC(C(=O)NCCCN4CC(C)CC(C)C4)CC3)s2)cc1 (stereo unspecified) | – | 7.15 µM (active)
56 | O=C(N/N=C/c1ccc(O)cc1O)/C(=C/c1ccccc1)CCO | – | 11.2 µM (active)
57 | Nc1nc2ccc(O)cc2s1 | – | 2.36 µM (active)
58 | N=C1/C(=C\c2ccc(-c3cccc(C(=O)O)c3)o2)C(=O)N=C2SC=C(c3ccccc3)N12 | -15.1% (inactive) | –
59 | Nc1ccc2c(c1)-c1ccccc1S(=O)(=O)N2 | – | 2.89 µM (active)
60 | C=CCOc1ccc(C2NC(=S)NC(c3ccccc3)=C2C(C)=O)cc1OC (stereo unspecified) | 18.3% [at 50 µM] (inactive) | –
61 | O=C1c2ccccc2NC2(CCCCC2)N1c1ccc(O)cc1 | – | 5.01 µM (active)
62 | COc1ccc(-c2ccc(OC(=O)NC3CCS(=O)(=O)C3)cc2)cc1 (stereo unspecified) | – | 5.8 µM (active)
63 | CCN(CC)c1ccc(NC(=O)c2cccc(C)c2OC)c(C)c1 | – | 14.9 µM (active)
64 | CCN(CC)c1ccc(C(=O)n2cnc3ccccc32)cc1 | 1.76% (inactive) | –
65 | COc1ccc(-n2c(=O)c3c4c(sc3n3c(=S)[nH]nc23)CCC4)cc1 | – | 12 µM (active)
66 | CCN(c1ccccc1)S(=O)(=O)c1ccc(Cl)c(NC(=O)COC(=O)c2cc(O)c3ccccc3c2O)c1 | -35.6% (inactive) | –
67 | Cc1ccc(C)n1-c1cccc(C(=O)O)c1 | -51.9% (inactive) | –
68 | CN(C)c1ccc(Nc2cc(Cl)ncn2)cc1 | – | 9.79 µM (active)
69 | CCn1c2ccccc2c2cc(NC(=O)CSc3nnc(C4CC4)n3Cc3ccco3)ccc21 | -0.57% (inactive) | –
70 | COc1ccc(CCNC(=O)c2cc(-c3ccc4c(c3)OCO4)on2)cc1OC | -21.9% (inactive) | –
71 | CCOC(=O)N1CCN(c2ccc(O)cc2)CC1 | – | 4.16 µM (active)
72 | O=C1/C(=N/n2cnnc2)c2ccccc2N1Cc1ccccc1 | 2.34% (inactive) | –
73 | O=C(/C=C/c1ccco1)Nc1cccc(C(=O)Nc2ccccc2C(=O)O)c1 | -24.9% (inactive) | –
74 | COc1ccc2[nH]c(=O)c(CNc3ccccc3OC)cc2c1 | -127% (inactive) | –
75 | N#CC(C#N)=C1C=CC=CN1/C(=C\c1ccco1)C(=O)c1ccc(Br)cc1 | 20.5% (inactive) | –
76 | COCCCNC(=S)N/N=C/c1ccc(O)cc1O | – | 6.62 µM (active)
77 | N#Cc1c(N)sc(=S)c2c1CCCCC2 | 22.4% (inactive) | –
78 | CC1(OC(=O)C2CCCC2)C(=O)C=C2C=C(c3ccsc3)N(Cc3ccco3)C=C2C1=O (stereo unspecified) | 6.05% (inactive) | –

Row | SMILES | inhibition | IC50
79 | CCOc1cc(/C=C2\NC(=S)N(c3c(C)n(C)n(-c4ccccc4)c3=O)C2=O)ccc1O | – | 3.07 µM (active)
80 | O=C(O)c1cc(S(=O)(=O)Nc2ccc3oc(=O)sc3c2)ccc1O | 13.4% [at 50 µM] (inactive) | –
81 | O=C(Nc1ccc(O)cc1)c1ccc2c(c1)C(=O)N(N1C(=O)c3ccccc3C1=O)C2=O | – | 6.05 µM (active)
82 | CCOc1cc(/C=C2\C(=O)ON=C2c2ccccc2)cc(Br)c1O | 7.3% [at 50 µM] (inactive) | –
83 | Cc1cccc(C2c3[nH]c4ccccc4c3CCN2C(=O)c2nn(C)c(=O)c3ccccc23)n1 (stereo unspecified) | 16.7% (inactive) | –
84 | Oc1ccc(C=Nc2ccc(N3CCOCC3)cc2)c(O)c1 | – | 2.33 µM (active)
85 | COc1ccccc1NC(=O)c1c([N+](=O)[O-])cnn1C | -9.19% (inactive) | –
86 | COC(=O)CC1SC(=O)NC1=Nc1ccc(O)cc1 (stereo unspecified) | – | 4.34 µM (active)
87 | CCOc1cc(S(=O)(=O)n2nc(C)cc2C)ccc1Br | 6.62% (inactive) | –
88 | Cc1ccc(CNC(=O)C2CC(c3ccccc3[N+](=O)[O-])=NO2)cc1 (stereo unspecified) | 4.09% (inactive) | –
89 | CC1=NN(c2nc(-c3ccc(C#N)cc3)cs2)C(=O)C1 | -10.8% (inactive) | –
90 | O=C(N/N=C/c1ccc(OC(=O)c2ccco2)cc1)c1ccc[n+]([O-])c1 | – | 41.7 µM (active)
91 | NS(=O)(=O)c1ccc(NC(=O)COC(=O)c2ccc(Cl)nc2)cc1 | -45% (inactive) | –
92 | O=C(O)CN1C(=O)/C(=C\C(Br)=C\c2ccccc2)SC1=S | 25.4% (inactive) | –
93 | CS(=O)(=O)c1ccc(N)c(SSc2cc(S(C)(=O)=O)ccc2N)c1 | 23.8% (inactive) | –
94 | COc1cccc(C(=O)Nc2ccc3c(c2)n(C)c(=O)n3C)c1 | – | 12.6 µM (active)
95 | CCOC(=O)C1(C)C=C(Nc2ccc(O)cc2)C(=O)N1c1ccc(O)cc1 (stereo unspecified) | – | 2.33 µM (active)
96 | CC(C)CCNC(=O)CCCc1ccccc1 | -7.26% (inactive) | –
97 | Cn1c(SCC(=O)N/N=C/c2ccc(O)c(O)c2)nc2ccccc21 | – | 6.12 µM (active)
98 | N#CSCC(=O)c1cccc2ccccc12 | 13.2% (inactive) | –
99 | O=C1ON=C(c2ccccc2)/C1=C\c1ccco1 | 26.6% (inactive) | –
100 | CN(Cc1ccno1)Cc1cn(C)nc1-c1ccc(Oc2ccccc2)cc1 | 0.89% (inactive) | –
101 | O=c1c2cc(O)c(O)cc2oc2cc(O)c(C3OC(CO)C(O)C(O)C3O)c(O)c12 (stereo unspecified) | – | 6.35 µM (active)

Reference: PubChem BioAssay AID2501 (Southern Research Specialized Biocontainment Screening …, 2010)
